TEAD-YAP block: TEAD-YAP interaction inhibition, primary screen, TEAD-YAP interaction inhibitor project, luminescence, HEK-TIYL cells. TEAD-Gal4/YAP UAS-luciferase luminescence. inhibition, % at 9.12 µM. 1.4% of 640,000 active; in the data active = inhibition above about 32%
FBW7 act: FBW7 E3 ligase activators, primary screen, biochemical, AlphaScreen, human. AlphaScreen FBW7–phospho-cyclin E peptide binding, activator screen. AID 1259310, 2017. 0.13% of 650,000 active. F-box/WD repeat-containing protein 7 (Homo sapiens), Q969H0. normalized activity (activation), % at 26.1 µM; in the data active = normalized activity above about 1.9%;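 also: purified mutant Fbw7 with reduced substrate affinity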
MITF primary: MITF inhibitors, primary screen, biochemical, AlphaScreen, human; AlphaScreen MITF homodimerization, bead proximity signal; inhibition, % at 2.6 µM; 0.91% of 650,000 active; AID 1259374, 2018; in the data active = inhibition above about 50%
GPR151 ag: activators of human GPR151, primary screen, cell-based, PathHunter beta-arrestin, luminescence; activation, % at 11.2 µM; G-protein coupled receptor 151 (Homo sapiens), Q8TDV0; AID 1508602, 2020; 1% of 650,000 active; PathHunter beta-arrestin GPR151 cells; in the data active = activation above about 4.9%
Target sequence (Q8TDV0 whole entry, looked up): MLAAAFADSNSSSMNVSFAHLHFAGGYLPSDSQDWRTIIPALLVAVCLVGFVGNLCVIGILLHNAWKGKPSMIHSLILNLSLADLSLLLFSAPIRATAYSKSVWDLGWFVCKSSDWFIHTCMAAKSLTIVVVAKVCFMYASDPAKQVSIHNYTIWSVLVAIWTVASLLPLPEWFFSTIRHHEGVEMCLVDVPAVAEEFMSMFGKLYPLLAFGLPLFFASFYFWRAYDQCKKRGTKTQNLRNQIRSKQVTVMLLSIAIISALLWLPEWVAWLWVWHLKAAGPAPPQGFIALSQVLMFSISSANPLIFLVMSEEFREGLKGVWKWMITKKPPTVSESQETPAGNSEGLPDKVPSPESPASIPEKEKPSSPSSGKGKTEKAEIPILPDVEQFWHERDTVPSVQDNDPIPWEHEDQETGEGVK
Of the large screens only hits and unclear results are named; the others gave an inactive call. The list is not random: actives were taken first. Their share in the collection is about 3.4%.

CS(=O)(=O)c1ccc(N2CCC3(CC2)OCCO3)cc1	none
CCCC(=O)NC(c1ccc2c(c1)OCO2)c1cc([N+](=O)[O-])c2cccnc2c1O (stereo unspecified)	none
CCCCN(CC)S(=O)(=O)c1ccccc1[N+](=O)[O-]	TEAD-YAP block 47.1
O=C(Nc1ccc(Sc2nc3ccccc3s2)c(Cl)c1)c1cc([N+](=O)[O-])ccc1Cl	TEAD-YAP block 32.1
c1ccc(CCn2nnnc2CN2CCN(c3ccccc3)CC2)cc1	none
O=C(O)CCN1C(=O)/C(=C/c2ccc([N+](=O)[O-])o2)SC1=S	MITF primary 56
CCC(Oc1ccc(Br)cc1)C(=O)NN (stereo unspecified)	none
COc1ccc(CCN2C(=O)CC(C(=O)Nc3ccc(F)cc3)SC2=Nc2ccc(Cl)cc2)cc1OC (stereo unspecified)	none
CC1=NN(c2nc3ccccc3o2)C(=O)/C1=C\N(C)C	TEAD-YAP block 92.4
CCOc1ccc2nc(C)cc(Nc3cc(Cl)ccc3OC)c2c1	TEAD-YAP block 38.5
Cc1cc(C)cc(N=C2NC(=O)/C(=C/c3ccccc3C)S2)c1	none
Cc1cc(N/N=C/c2ccc(O)cc2O)nc(-c2ccccc2O)n1	TEAD-YAP block 43.2
O=C(NNc1ccc(C(F)(F)F)cc1[N+](=O)[O-])C(F)(F)F	FBW7 act 2.5
COCCOC(=O)C1=C(C)NC(C)=C(C#N)C1c1ccccc1OC(F)F (stereo unspecified)	none
COc1ccc(OC)c(C2N(c3nccs3)C(=O)C3CCCN32)c1 (stereo unspecified)	none
COc1ccc(C(=O)N/N=C/c2ccc(O)cc2O)cc1	none
Cc1ccc2nc(-c3ccc(OC(=O)c4ccc(Br)o4)cc3)sc2c1	TEAD-YAP block 65
O=c1c(-c2ccc(Cl)cc2)c(N2CCN(c3ccccc3F)CC2)c1=O	TEAD-YAP block 41.6
O=C(N/N=C/c1c2ccccc2cc2ccccc12)C(=O)Nc1ccccc1F	none
NC(=O)c1ccc(-c2nc(NCCO)c3ncn(CCN4CCCC4=O)c3n2)cc1	none
N=c1sc2c(n1CC(=O)c1ccc(I)cc1)CCCC2	none
O=S(=O)(NCc1cccnc1)c1ccc(Cc2ccc(S(=O)(=O)NCc3cccnc3)cc2)cc1	TEAD-YAP block 51
O=C(Nc1sc2c(c1C(=O)O)CCCC2)c1ccc(Br)cc1	none
CC(C)c1ccc(C(=O)CSc2ncn[nH]2)cc1	TEAD-YAP block 37.2
COC(=O)c1ccccc1NC(=O)c1ccc(N2CC3CC(C2)c2cccc(=O)n2C3)c(NC(=O)c2cccs2)c1 (stereo unspecified)	none
C/C(=N\NC(=O)c1n[nH]c2c1CCC2)C1CC1	TEAD-YAP block 52
COc1ccc(N2CC(C(=O)NCCc3ccccc3)CC2=O)cc1 (stereo unspecified)	none
CC(=O)Nc1ccc(NC2=C(N3CCOCC3)C(=O)c3ccccc3C2=O)cc1	none
Cc1ccsc1C1C(C#N)=C(N)N(c2cccc(Cl)c2C)C2=C1C(=O)CC(C)(C)C2 (stereo unspecified)	none
CN1CCN(Cc2cc(Br)c3cccnc3c2O)CC1	TEAD-YAP block 45, MITF primary 89
CC(=O)OC12CO[C@@H]1C[C@H](O)[C@@]1(C)C(=O)[C@H](O)C3=C(C)[C@@H](OC(=O)[C@H](O)[C@@H](NC(=O)OC(C)(C)C)c4ccccc4)CC(O)([C@@H](OC(=O)c4ccccc4)[C@H]21)C3(C)C (stereo partly specified)	TEAD-YAP block 51.0
CCN(c1ncnc2c1c(-c1ccccc1)cn2-c1ccc(F)cc1)C1CCCCC1	none
COc1cc(Nc2cc(Nc3nccc4ccccc34)ncn2)cc(OC)c1OC	TEAD-YAP block 49
O=C(O)C1Nc2c(C(=O)N3CCCC3)cccc2C2C=CCC12 (stereo unspecified)	MITF primary 80
N#C/C(=C/c1ccc(Cl)cc1Cl)c1ccc([N+](=O)[O-])cc1	none
COc1ccc(-c2nc3ccccc3n2C)cc1	TEAD-YAP block 32
O=S(=O)(c1ccc(Cl)s1)N1CCc2ccccc2C1	TEAD-YAP block 41
O=c1[nH]c(=O)n(-c2ccccc2F)c(O)c1/C=C1\C=CC=N1	TEAD-YAP block 57
O=c1c(-c2ccccc2NCc2ccccc2)nc2cc3ccccc3cc2n1Cc1ccccc1	none
CCOC(=O)CNC(=O)NCC1(N2CCCCC2)CCCCC1	none
CCOC(=O)c1cc2c(c(CSc3nc4ccccc4c(=O)n3Cc3ccccc3)c1)OCOC2	none
O=C(CCc1ccccc1)c1ccc2c(c1)OCCCO2	none
COc1ccc(CN2CCN(C(=O)c3cccc(F)c3)CC2)cc1OC	none
COc1ccc(C(C[N+](=O)[O-])Sc2cccc3cccnc23)cc1 (stereo unspecified)	TEAD-YAP block 57.4
CCn1c(SCC(=O)Nc2ccc(NC(=O)C(C)(C)C)cc2)nnc1-c1ccncc1	none
CC(C)CNC(=O)c1cc(-c2ccc(O)cc2)on1	TEAD-YAP block 39
CC(C)c1ccc(C(=O)Nc2ccccc2C(N)=O)cc1	TEAD-YAP block 33
Cn1c(=O)[nH]c(=O)c2c1nc(NCc1ccccc1)n2Cc1ccccc1	none
COc1ccc(N2CCN(C(=O)CN(c3ccccc3C)S(C)(=O)=O)CC2)cc1	MITF primary 72

Screening results (PubChem BioAssay)
